# PubChem BioAssay (EPA / NIEHS)
# Calls of active or inactive are those of the source. How the source made its calls: active means hit-call score of the fitted dose curve at least 0.9, where 1 is the maximum; inactive means score below 0.9.
# Read-out: Nuclear factor erythroid 2-related factor 2 (Homo sapiens) (UniProt Q16236)
# Experiment: LTEA_HepaRG_NFE2L2: Life Technologies and Expression Analysis (LTEA) Assay for Nuclear factor erythroid 2-related factor 2 (NFE2L2) Transcription Factor using HepaRG (AID 2283527);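 on outcome: TaqMan qRT-PCR transcript level normalised to ACTB GAPDH and POLR2A housekeeping genes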
# Conditions: mRNA level, 48 h; actives raise or lower the signal
# Experimental: LTEA_HepaRG is a cell based, multiplexed-readout assay that uses HepaRG, a human liver cell line, with measurements taken at 48 hours after chemical dosing on a 96-well plate.LTEA_HepaRG_NFE2L2 is one of 102 assay component(s) measured in the LTEA HepaRG cell culture assay. It is a marker of Inflammation/injury.Data from the assay component LTEA_HepaRG_NFE2L2 was analyzed into 1 endpoint. This assay endpoint, LTEA_HepaRG_NFE2L2, was analyzed with bidirectional fitting relative to DMSO as the negative control and baseline of activity. Using a type of inducible reporter, measures of mRNA induction for gain or loss-of-signal activity can be used to understand regulation of transcription factor activity. To generalize the intended target to other relatable targets, this assay endpoint is annotated to the dna binding intended target family, where the subfamily is basic leucine zipper.
# A total of 1060 chemcials from the ToxCast library were tested in eight-point concentration-response experiments. Cell culture and cytotoxicity assays were conducted at Thermo Fisher Scientific's Custom Services facility (Madison, WI). A single lot of human HepaRG cells (Thermo Fisher Scientific, Frederick, MD) was used for the cell culture experiments. 96-well format collagen type I coated plates of human HepaRG cells were prepared using established methods. Briefly, cryopreserved HepaRG cells were thawed, plated at a density of approximately 100,000 cells/well in HepaRG Thaw, Plate, and General Purpose media (HPRG770, Thermo Fisher Scientific), and incubated for 48 hours. 0.5% DMSO was selected as vehicle control to balance the requisite need of DMSO in HepaRG cultures to maintain differentiation (for example, baseline metabolism, proportions of hepatocytes vs. cholangiocytes), while enabling further hepatic receptor pathway activation (for example, PXR and CAR) in response to chemical exposure. 48 hours after plating, the culture medium was replaced with HepaRG Serum-Free Incudtion Media. Cells were exposed to each test chemical in duplicate and maintained in CO2 incubators for another 48 hours. Chemical plates were thawed to room temperature and 200x concentrations of treatment groups were prepared. 8-point conentration-reponse curves were made with the highest exposure at 100 uM, followed by half-log dilutions, all in 0.5% DMSO. Each test plate contained variouse controls, induction positive controls (1mM phenobarbital), cytotoxicity positive controls ([…] aflatoxin B1), vehicle controls (0.5% DMSO), and total lysis controls (0.5% DMSO). Cell morphology images were taken using an Essen IncuCyte FLR automated microscope, with six 96-well plates imaged in about 24 minutes. Images were captured and exported and JPEG files. Spent culture media was transfered to black-well plates for the LDH assay, and remaining media was sorted at -80 C for later use. Cells were treated with RLT buffer and frozen until shipped for gene expression analysis. Total RNA was isolated from the cell suspension in 75 uL of Buffer RLT (Qiagen, Germantown, MD 20874) by Quintiles/Expression Analysis (Durham, NC) using a custom isolation procedure. Total RNA from each plate well was transferred to a preamplification plate. Fluidigm's 96.96 Dynamic ArrayTM (Fluidigm, Amsterdam, the Netherlands) technology was used for gene expression analyses by quantitative reverse transcription polymerase chain reaction (qRT-PCR, performed by Quintiles/Expression Analysis, Durham, NC)89. Standard TaqManTM Assays (Applied Biosystems/ThermoFisher Scientific, Foster City, CA) were used to assess the expression of 93 genes selected based on their selectivity and sensitivity to important hepatic receptors known to be modulated by environmental chemicals; importance in human hepatocyte functionality; and hepatotoxicity. […]
# Sequence of Nuclear factor erythroid 2-related factor 2 (Homo sapiens) (Q16236 whole entry, looked up): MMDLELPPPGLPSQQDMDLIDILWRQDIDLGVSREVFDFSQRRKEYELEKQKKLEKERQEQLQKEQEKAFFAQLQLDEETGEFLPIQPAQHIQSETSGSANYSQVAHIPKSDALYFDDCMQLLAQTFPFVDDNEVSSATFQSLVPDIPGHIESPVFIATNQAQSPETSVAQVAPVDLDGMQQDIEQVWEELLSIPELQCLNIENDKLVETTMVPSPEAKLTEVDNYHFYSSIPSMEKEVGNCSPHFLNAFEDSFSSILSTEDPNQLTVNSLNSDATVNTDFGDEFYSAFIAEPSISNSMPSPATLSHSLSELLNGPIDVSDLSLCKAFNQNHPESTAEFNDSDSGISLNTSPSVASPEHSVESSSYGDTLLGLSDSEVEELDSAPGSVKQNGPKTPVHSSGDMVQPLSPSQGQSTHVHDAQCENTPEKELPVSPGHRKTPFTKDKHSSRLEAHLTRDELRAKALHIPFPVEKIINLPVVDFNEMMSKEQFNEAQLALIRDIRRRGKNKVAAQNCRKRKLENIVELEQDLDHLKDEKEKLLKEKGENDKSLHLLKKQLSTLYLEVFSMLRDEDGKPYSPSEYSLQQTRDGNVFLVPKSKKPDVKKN
SMILES,AC50,outcome
COc1ccc2sc(C(=O)Nc3nnn[nH]3)c(OC(C)C)c2c1,27.6 µM (active),–
C1N2CN3CN1CN(C2)C3,–,inactive
COC(=O)CC(=O)OC,–,inactive
O=C(O)c1cccc(Oc2ccccc2)c1,–,inactive
O=P(OC(CCl)CCl)(OC(CCl)CCl)OC(CCl)CCl,83 µM (active),–
O=C(OC[C@H]1O[C@@H](OC(=O)c2cc(O)c(O)c(OC(=O)c3cc(O)c(O)c(O)c3)c2)[C@H](OC(=O)c2cc(O)c(O)c(OC(=O)c3cc(O)c(O)c(O)c3)c2)[C@@H](OC(=O)c2cc(O)c(O)c(OC(=O)c3cc(O)c(O)c(O)c3)c2)[C@@H]1OC(=O)c1cc(O)c(O)c(OC(=O)c2cc(O)c(O)c(O)c2)c1)c1cc(O)c(O)c(OC(=O)c2cc(O)c(O)c(O)c2)c1,15.2 µM (active),–
COCCOc1cc2cc(C(=O)NC3CCN(C(C)C)CC3)n(CC(=O)Nc3ccc(Cl)cn3)c2cn1,–,inactive
CC[C@H](C)C(=O)O[C@H]1C[C@@H](C)C=C2C=C[C@H](C)[C@H](CC[C@@H]3C[C@@H](O)CC(=O)O3)[C@H]21,–,inactive
O=C(O)c1cccc(N(Cc2cccnc2)c2ccc(OC(F)F)c(OC(F)F)c2)c1,–,inactive
CCNc1ccccc1,–,inactive
O=c1n(CC2CO2)c(=O)n(CC2CO2)c(=O)n1CC1CO1 (stereo not given),–,inactive
Fc1ccccc1[C@@H](F)COC1CCC(Nc2ncnc3[nH]ncc23)CC1 (stereo not given in full),88.8 µM (active),–
CCn1nc(Cc2ccccc2)cc1C1CCN(C[C@H]2C[C@H](N(C)[C@@H](C(=O)O)C(C)C)C[C@@H]2c2cccc(F)c2)CC1,–,inactive
COc1ccc(-n2nc(C(F)F)cc2-c2ccc(S(C)=O)cc2)cc1 (stereo not given),–,inactive
CC(=O)c1ccc2c(c1)[C@H](NC(=O)c1ccc(F)cc1)[C@@H](O)C(C)(C)O2,–,inactive
Nc1cccc(N)c1,–,inactive
COCCOCCOCCOC,–,inactive
CN(C)c1ccc(N=NS(=O)(=O)O)cc1,–,inactive
CC(C)CC(C)(O)C#CC(C)(O)CC(C)C (stereo not given),–,inactive
CCCCC(CC)COC(=O)c1ccc(C(=O)OCC(CC)CCCC)cc1 (stereo not given),–,inactive

SMILES,AC50,outcome
CN(C)c1ccc(Cc2ccc(N(C)C)cc2)cc1,–,inactive
CCCN(C1CCN(C(=O)C2CCNCC2)CC1)[C@@H]1CCc2ccc(OC)cc2C1,–,inactive
COC(=O)c1ccccc1O,–,inactive
C1=CCCC=CCCC=CCC1,–,inactive
CC(C)(O)c1coc(S(=O)(=O)NC(=O)Nc2c3c(cc4c2CCC4)CCC3)c1,–,inactive
Cc1ccc(S(=O)(=O)O)cc1C,–,inactive
CC(C)CCO,–,inactive
Nc1ccc(Nc2ccccc2)cc1,–,inactive
CCOCCO,–,inactive
O=C1CCC(N2C(=O)c3ccccc3C2=O)C(=O)N1 (stereo not given),–,inactive
CC[C@H]1OC(=O)[C@H](C)[C@@H](O[C@H]2C[C@@](C)(OC)[C@@H](O)[C@H](C)O2)[C@H](C)[C@@H](O[C@@H]2O[C@H](C)C[C@H](N(C)C)[C@H]2O)[C@](C)(O)C[C@@H](C)C(=O)[C@H](C)[C@@H](O)[C@]1(C)O,–,inactive
CCCC(=O)OCC,–,inactive
COc1ccc(/C=C/S(=O)(=O)NC(=O)c2ccc(C)cc2Cl)cc1,–,inactive
CCOC(=O)COc1ccc2c(c1)CC(NCC(O)c1cccc(Cl)c1)CC2 (stereo not given),–,inactive
COc1cccc(-c2ccc(/C=C\CN3CCCCCC3)cc2Cl)c1,65.7 µM (active),–
Cn1cnc([N+](=O)[O-])c1Sc1ncnc2nc[nH]c12,–,inactive
O=C(CCCCCCCCc1cccnc1)N1CCC(C=C(c2ccccc2)c2ccccc2)CC1,24.9 µM (active),–
O=C(O)CCN(C1(C(=O)NO)CCCC1)S(=O)(=O)c1ccc(Oc2ccc(F)cc2)cc1,–,inactive
CC[C@H]1CC[C@H](NCc2cc3c(cc2OC)[C@H]2C[C@H]2C(=O)N3C)[C@H](c2ccccc2)N1,–,inactive
CC(=O)OC[C@H]1O[C@@](COC(C)=O)(O[C@H]2O[C@H](COC(C)=O)[C@@H](OC(C)=O)[C@H](OC(C)=O)[C@H]2OC(C)=O)[C@@H](OC(C)=O)[C@@H]1OC(C)=O,–,inactive
